Holding throughout (assay): NCI-60 one-dose screen, 48 h (100 = growth as untreated, 0 = no growth, -100 = all killed)
In one experiment the test system is NCI-H23 lung. The conditions noted are these: 10 µM unless noted.
The test system of a further experiment is NCI-H226 lung. The conditions noted are these: 10 µM unless noted.
The subject of a further experiment is NCI-H322M lung. The conditions noted are these: 10 µM unless noted.
A further experiment relates to HOP-62 NSCLC. The following applies: 10 µM unless noted.
A further experiment deals with NCI-H460 lung. The following applies: 10 µM unless noted.
For another experiment, the system named is HOP-92 NSCLC. The following applies: 10 µM unless noted.
The next experiment has as its system NCI-H522 lung. The conditions noted are these: 10 µM unless noted.
The next experiment concerns 786-0 renal. The conditions noted are these: 10 µM unless noted.
A further experiment relates to COLO 205 colon. The conditions noted are these: 10 µM unless noted.
A further experiment has as its system DU-145 prostate. The following applies: 10 µM unless noted.
The test system of a further experiment is K-562 leukemia. The following applies: 10 µM unless noted.
For another experiment, the system named is MALME-3M melanoma. The conditions noted are these: 10 µM unless noted.
The test system of another experiment is MDA-MB-231 breast. The following applies: 10 µM unless noted.
The test system of another experiment is RXF 393 renal. The following applies: 10 µM unless noted.
The subject of the next experiment is SF-268 CNS. The conditions noted are these: 10 µM unless noted.
The subject of another experiment is SF-295 CNS. The following applies: 10 µM unless noted.
Another experiment has as its system SF-539 CNS. The conditions noted are these: 10 µM unless noted.
The next experiment concerns UACC-257 melanoma. The conditions noted are these: 10 µM.
A further experiment has as its system M14 melanoma. The following applies: 10 µM unless noted.

Molecules are shown by their SMILES. Compounds without any hit were thinned out: in the full panel of roughly 83,000, 20% have a hit.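 Interpretation: 100, growth as untreated; towards 0, rising growth inhibition; 0, no net growth; 0 to -100, cell death. Compounds scoring below 10 were considered active.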 Values without a mark were called inactive. Active and inactive are the calls of the source.

As for `COc1cc(O)c2c(c1)/C=C/C[C@H](O)[C@H](O)C(=O)/C=C\C[C@H](C)OC2=O`, the growth in the experiment with NCI-H23 lung was -1.38% (active); with NCI-H226 lung it was 40.6%; with NCI-H322M lung it was 64%; in the experiment on HOP-62 NSCLC, 51.1%; in the experiment on NCI-H460 lung it was 23.2%; with HOP-92 NSCLC, -15.4% (active). Further, the growth with NCI-H522 lung was -61.3% (active); in the experiment on 786-0 renal, 24.7%; in the experiment on COLO 205 colon, -5.15% (active); with DU-145 prostate, -2.78% (active); with K-562 leukemia, 9.06% (active); in the experiment on MALME-3M melanoma it was -20.3% (active). The growth in the experiment with MDA-MB-231 breast was -7.72% (active); with RXF 393 renal it was -56.9% (active); in the experiment on SF-268 CNS it was 34.9%; in the experiment with SF-295 CNS, 60.2%; with SF-539 CNS it was -24.8% (active); in the experiment on UACC-257 melanoma it was -19.7% (active). The growth in the experiment on M14 melanoma is -22.7% (active).
As for `COc1ccc(C(=O)n2cc(C=O)c3ccccc32)cc1`, the growth was 101% in the experiment with NCI-H23 lung; 96.7% with NCI-H226 lung; 95.2% in the experiment on NCI-H322M lung; 124% with HOP-62 NSCLC; 110% with NCI-H460 lung; 83.1% in the experiment with HOP-92 NSCLC. In addition, the growth was 98.6% in the experiment on NCI-H522 lung; 102% with 786-0 renal; 114% in the experiment with COLO 205 colon; 105% in the experiment with DU-145 prostate; 82.1% in the experiment with K-562 leukemia; 93.2% in the experiment on MALME-3M melanoma. The growth was 91.8% with MDA-MB-231 breast; 106% with RXF 393 renal; 92.5% in the experiment with SF-268 CNS; 99.6% in the experiment with SF-295 CNS; 89.2% in the experiment on SF-539 CNS; 103% in the experiment on UACC-257 melanoma. In addition, the growth in the experiment on M14 melanoma is 82.8%.
Consider `Cc1ccc(NC(=O)N[C@@H](Cc2cc(F)cc(F)c2)C(=O)NC2C(=O)N3CCC[C@H]3C(=O)N3CCCC[C@H]3C(=O)N[C@@H](C)C(=O)N3C[C@H](C)C[C@H]3C(=O)O[C@H]2C)c(F)c1` (some centres undefined), for which the growth was 35.2% with NCI-H23 lung; 1.32% (active) with NCI-H226 lung; 52.7% in the experiment with NCI-H322M lung; 33.8% with HOP-62 NSCLC; 15.3% in the experiment on NCI-H460 lung; 4.3% (active) in the experiment on HOP-92 NSCLC. For the same compound, the growth was 19.7% in the experiment on NCI-H522 lung; 40.7% in the experiment on 786-0 renal; -33.3% (active) with COLO 205 colon; 25.7% in the experiment on DU-145 prostate; 20.2% with K-562 leukemia; 44.3% in the experiment with MALME-3M melanoma. Further, the growth in the experiment with MDA-MB-231 breast is 34.6%; in the experiment with RXF 393 renal it was -7.39% (active); with SF-268 CNS, 34.9%; in the experiment with SF-295 CNS, 9.62% (active); with SF-539 CNS it was 39.2%; with UACC-257 melanoma, 16.9%. Besides, the growth in the experiment on M14 melanoma was 23%.
With `COc1cc(/C=N/n2cnc3oc(-c4ccccc4)cc3c2=N)cc(CN2CCN(C)CC2)c1O`, the growth with NCI-H23 lung was 104%; in the experiment on NCI-H226 lung it was 87.3%; in the experiment on NCI-H322M lung, 108%; with HOP-62 NSCLC, 88.1%; with NCI-H460 lung it was 108%; with HOP-92 NSCLC, 74.9%. Further, the growth was 96.9% with NCI-H522 lung; 62.5% with 786-0 renal; 80.9% in the experiment with COLO 205 colon; 110% in the experiment with DU-145 prostate; 26.3% in the experiment with K-562 leukemia; 113% with MALME-3M melanoma. For the same compound, the growth in the experiment on MDA-MB-231 breast is 79.3%; with RXF 393 renal it was 27.7%; in the experiment with SF-268 CNS it was 93.6%; with SF-295 CNS, 109%; with SF-539 CNS it was 94%; with UACC-257 melanoma, 106%. The growth in the experiment with M14 melanoma is 103%.
For the compound `O=C(Cn1cc(CN2C(=O)c3ccc([N+](=O)[O-])cc3C2=O)nn1)Nc1ccc(F)cc1Cl`, the growth was 98% in the experiment on NCI-H23 lung; 101% in the experiment with NCI-H226 lung; 100% with NCI-H322M lung; 109% in the experiment with HOP-62 NSCLC; 106% with NCI-H460 lung; 79.7% in the experiment on HOP-92 NSCLC. Also, the growth is 93.1% in the experiment on NCI-H522 lung; 93.9% in the experiment with 786-0 renal; 106% in the experiment with DU-145 prostate; 97.9% with K-562 leukemia; 83.3% in the experiment on MALME-3M melanoma; 92.4% in the experiment on MDA-MB-231 breast. Besides, the growth in the experiment with SF-268 CNS was 99.8%; in the experiment with SF-295 CNS, 104%; in the experiment with SF-539 CNS, 93.9%; in the experiment with UACC-257 melanoma, 97.8%; in the experiment on M14 melanoma, 94.8%.
Take `Cc1ccc(NC(=O)c2cc(/C=C/C(=O)NO)cc(C(F)(F)F)c2)cc1Nc1nccc(-c2cccnc2)n1`: the growth with NCI-H23 lung is 2.29% (active); in the experiment on NCI-H226 lung, 17.5%; with NCI-H322M lung, 12.8%; in the experiment on HOP-62 NSCLC it was -19.1% (active); in the experiment on NCI-H460 lung it was 2.09% (active); in the experiment with HOP-92 NSCLC, -30.6% (active). Moreover, the growth in the experiment with NCI-H522 lung was -73.1% (active); in the experiment with 786-0 renal it was -22% (active); in the experiment on COLO 205 colon, -65.2% (active); in the experiment with DU-145 prostate, 14.1%; in the experiment on K-562 leukemia, 5.9% (active); with MALME-3M melanoma, -19.2% (active). For the same compound, the growth with MDA-MB-231 breast was -24.7% (active); in the experiment with RXF 393 renal it was -8.53% (active); in the experiment on SF-268 CNS, -3.6% (active); with SF-295 CNS it was -4.95% (active); in the experiment with SF-539 CNS, -15.2% (active); with UACC-257 melanoma, -38.8% (active). The growth in the experiment with M14 melanoma is -20.7% (active).
Regarding `Cn1cc(-c2nn3c(=O)cc(-c4ccccc4)nc3s2)c2cc(F)ccc21`, the growth in the experiment on NCI-H23 lung is 59.7%; with NCI-H226 lung, 46.4%; in the experiment on NCI-H322M lung, 65.6%; in the experiment with HOP-62 NSCLC, 45%; in the experiment on NCI-H460 lung it was 15.5%; in the experiment on HOP-92 NSCLC, -3.43% (active). Further, the growth in the experiment with NCI-H522 lung was -37.4% (active); with 786-0 renal, 82.5%; with COLO 205 colon it was 44.8%; in the experiment with DU-145 prostate, 66.6%; in the experiment on MALME-3M melanoma, 22.7%; with MDA-MB-231 breast, 58.3%. For the same compound, the growth in the experiment with RXF 393 renal is 45.9%; in the experiment on SF-268 CNS, 78.4%; with SF-295 CNS, 34.7%; in the experiment with SF-539 CNS, 49.9%; in the experiment on M14 melanoma, 46.6%.

These data come from PubChem BioAssay (NCI).
